For 6 molecules, outcome and AC50 results are on record in PubChem BioAssay (EPA / NIEHS).

Test [1] addresses Paired box protein Pax-6 (Homo sapiens) (UniProt P26367). In words: ATG_Pax6_CIS: Attagene CIS-FACTORIAL HepG2 Assay for human Paired Box 6 (PAX6) (AID 2282956). The following applies: HepG2 CIS-FACTORIAL PAX6 reporter transcription, RNA readout; actives raise or lower the signal. The procedure, abridged: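 Transient MRTU transfection of HepG2 → compound exposure 24 h → TriZol RNA, oligo(dT) RT → PCR, 6-FAM primer extension, HpaI cut → capillary electrophoresis; activity fitted both directions against DMSO.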

The nature of test [2]: ATG_PXRE_CIS: Attagene CIS-FACTORIAL HepG2 Assay for human Pregnane X Receptor Element (PXRE) (AID 2282957). The following applies: HepG2 Attagene CIS-FACTORIAL PXRE reporter, mRNA; actives raise or lower the signal. The procedure, abridged:
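HepG2 cells transiently transfected with cis-regulated multiple reporter transcription units; endogenous factor activity measured as reporter mRNA 24 h after dosing. RT-PCR, fluorescent primer extension, HpaI digestion, capillary electrophoresis; bidirectional fit versus DMSO baseline.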

A short description of test [3]: ATG_PPRE_CIS: Attagene CIS-FACTORIAL HepG2 Assay for human Peroxisome Proliferator-activated Response Element (PPRE) (AID 2282958). The following applies: HepG2 PPRE cis-element reporter, Attagene transcription factor profiling; actives raise or lower the signal. The method, boiled down:
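HepG2 cells are transiently transfected with multiplexed cis-promoter reporter units to report endogenous PPAR activity. After 24 h dosing, reporter mRNA is read by RT-PCR and capillary electrophoresis. Fitting is bidirectional against DMSO.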

Test [4] can be described thus: ATG_RORE_CIS: Attagene CIS-FACTORIAL HepG2 Assay for human RAR-related Orphan Receptor Element (RORE) (AID 2282959). The conditions noted are these: HepG2 Attagene cis-factorial RORE reporter, mRNA; actives raise or lower the signal. The method, boiled down:
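HepG2 cells carrying transiently transfected cis-regulated reporter units; RORE-driven reporter mRNA quantified 24 h post-dosing by RT-PCR, 6-FAM primer extension, HpaI digestion and capillary electrophoresis. Bidirectional fit versus DMSO.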

Test [5] in a line: ATG_Sox_CIS: Attagene CIS-FACTORIAL HepG2 Assay for human SRY-box transcription factor (SOX) (AID 2282960). The conditions noted are these: HepG2 Attagene cis-factorial SOX reporter, mRNA; actives raise or lower the signal. The method, boiled down: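 HepG2 cells transiently transfected with multiple cis-regulated reporter units, then dosed for 24 h. Reporter mRNA quantified by RT-PCR, fluorescent labelling, HpaI digestion and capillary electrophoresis; bidirectional fit versus DMSO.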

Test [6] has as its target Transcription factor Sp1 (Homo sapiens) (UniProt P08047). Put plainly: ATG_Sp1_CIS: Attagene CIS-FACTORIAL HepG2 Assay for human Specificity Protein 1 (Sp1) (AID 2282961). The conditions noted are these: HepG2 Sp1 cis-reporter transcription, actives raise or lower the signal. The procedure, abridged: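 HepG2 cells transiently transfected with multiplexed cis-regulated reporter constructs, chemical exposure 24 h. Reporter mRNA quantified by RT-PCR with capillary electrophoresis; bidirectional fit relative to DMSO.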

The target of test [7] is Signal transducer and activator of transcription 3 (Homo sapiens) (UniProt P40763). Put plainly: ATG_STAT3_CIS: Attagene CIS-FACTORIAL HepG2 Assay for human Signal Transducer and Activator of Transcription 3 (STAT3) (AID 2282963). The following applies: HepG2, Attagene cis-factorial STAT3 reporter transcription; actives raise or lower the signal. The method, boiled down: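 Transcript-level reporter assay. HepG2 transient MRTU transfection, 24 h exposure, fluorescence detection after RT-PCR and CE; DMSO baseline.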

Test [8] in a line: ATG_TA_CIS: Attagene CIS-FACTORIAL HepG2 Assay for human TA Basal Promoter (AID 2282964). The following applies: HepG2 Attagene CIS-factorial TA basal promoter reporter; actives raise or lower the signal. The method, boiled down: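 HepG2 cells transiently transfected with multiple reporter units under cis promoter elements, reporting endogenous transcription factor activity; this endpoint tracks the TA basal promoter as background control. Reporter mRNA after 24 h dosing measured by RT-PCR/capillary electrophoresis; bidirectional fits versus DMSO.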

Test [9] in a line: ATG_TCF_b_cat_CIS: Attagene CIS-FACTORIAL HepG2 Assay for human T-Cell-Factor with beta-catenin (TCF/b-cat) (AID 2282965). The following applies: HepG2 TCF/beta-catenin cis-reporter transcription, actives raise or lower the signal. The method, boiled down: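 HepG2 cells transiently transfected with multiple cis-promoter-regulated reporter transcription units, so endogenous transcription factor activity is measured. Reporter mRNA read 24 hours after dosing by RT-PCR, fluorescent labelling and capillary electrophoresis; bidirectional fitting against DMSO.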

Test [10] in a line: ATG_TAL_CIS: Attagene CIS-FACTORIAL HepG2 Assay for human TAL Basal Promoter (AID 2282966).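 Further: background control endpoint measuring basal TAL promoter reporter mRNA not a specific factor.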 The following applies: HepG2 Attagene cis-factorial TAL promoter reporter; actives raise or lower the signal. The procedure, abridged:
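HepG2 cells were transiently transfected with promoter-driven multiplexed reporter units and dosed for 24 h. Reporter mRNA was measured by RT-PCR with capillary electrophoresis fluorescence; bidirectional fits used DMSO as baseline, serving as a background control.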

Test [11] can be described thus: ATG_TGFb_CIS: Attagene CIS-FACTORIAL HepG2 Assay for human Transforming Growth Factor (TGF) (AID 2282967). The conditions noted are these: HepG2 Attagene CIS TGFb reporter, mRNA transcription; actives raise or lower the signal. The method, boiled down:
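HepG2 cells transiently transfected with cis-promoter-driven multiple reporter units measure endogenous TF activity; reporter mRNA quantified at 24 h by RT-PCR, FAM labeling, HpaI digestion and capillary electrophoresis. Bidirectional fit vs DMSO.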

In test [12] the target is Nuclear receptor subfamily 1 group I member 3 (Homo sapiens) (UniProt Q14994). In words: ATG_CAR_TRANS: Attagene TRANS-FACTORIAL HepG2 Assay for human Constitutive Androstane Receptor (CAR) (AID 2282969; active means hit-call score of the fitted dose curve at least 0.9, where 1 is the maximum;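 further: activators raise reporter mRNA above DMSO so AC50 marks induction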). The conditions noted are these: HepG2 Attagene TRANS-FACTORIAL CAR reporter. The method, boiled down: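 HepG2 cells transiently transfected with multiplexed GAL4-UAS reporter units expressing chimeric NR-Gal4 proteins; compound exposure 24 h. Reporter mRNA measured by RT-PCR, 6-FAM labelling, HpaI digestion and capillary electrophoresis; gain-of-signal fitted against DMSO baseline.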

The target in test [13] is Estrogen receptor (Homo sapiens) (UniProt P03372). In words: ATG_ERa_TRANS: Attagene TRANS-FACTORIAL HepG2 Assay for human Estrogen Receptor alpha (ERa) (AID 2282970; active means hit-call score of the fitted dose curve at least 0.9, where 1 is the maximum). The conditions noted are these: HepG2 Attagene TRANS ERa GAL4 reporter, mRNA. The method, boiled down:
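HepG2 cells transiently transfected with multiplexed GAL4-UAS reporter units; ERa activity read via exogenous chimeric NR-Gal4 protein. After 24 hour compound exposure, reporter mRNA measured by RT-PCR with 6-FAM labelling and capillary electrophoresis; gain-of-signal fitted relative to DMSO.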

Test [14] addresses X-box-binding protein 1 (Homo sapiens) (UniProt P17861). In words: ATG_Xbp1_CIS: Attagene CIS-FACTORIAL HepG2 Assay for human X-box Binding Protein 1 (XBP1) (AID 2282972). The following applies: HepG2 XBP1 cis-element reporter, Attagene multiplex; actives raise or lower the signal. The procedure, abridged:
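HepG2, transient MRTU transfection (cis-promoter driven), 24 h compound exposure. Total RNA → oligo(dT) RT → PCR → 6-FAM labeling → HpaI cut → CE. Bidirectional fit vs DMSO.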

The nature of test [15]: ATG_M_19_TRANS: Attagene TRANS-FACTORIAL HepG2 Assay for M19 Transcription Factor (Internal Marker) (AID 2282974; active means hit-call score of the fitted dose curve at least 0.9, where 1 is the maximum). The conditions noted are these: HepG2 Attagene TRANS-FACTORIAL M19 internal marker reporter. The method, boiled down: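 HepG2 transiently transfected with GAL4-UAS multiplex reporter constructs, exposed 24 h; reporter RNA quantified by RT-PCR, 6-FAM labeling, HpaI digestion and capillary electrophoresis; internal background marker fitted upward versus DMSO.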

The nature of test [16]: ATG_VDRE_CIS: Attagene CIS-FACTORIAL HepG2 Assay for human Vitamin D Receptor Element (VDRE) (AID 2282968). The following applies: HepG2 VDRE cis-reporter transcription, actives raise or lower the signal. The procedure, abridged: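 RT-PCR/CE readout of reporter mRNA; HepG2, transient transfection, 24 h dosing; DMSO baseline; bidirectional analysis.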
Test [17] can be described thus: ATG_SREBP_CIS: Attagene CIS-FACTORIAL HepG2 Assay for human Sterol Regulatory Element Binding (SREBP) (AID 2282962). The conditions noted are these: HepG2 Attagene cis-factorial SREBP reporter, mRNA; actives raise or lower the signal. The method, boiled down:
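Transfected HepG2 (cis-regulated reporter library, endogenous TFs) → compound 24 h → total RNA → oligo(dT) RT → reporter-specific PCR → FAM primer extension, HpaI cut → CE fluorescence. Fit bidirectional vs DMSO.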

Test [18] is described as follows: ATG_GAL4_TRANS: Attagene TRANS-FACTORIAL HepG2 Assay for GAL4 (Internal Marker) (AID 2282976; active means hit-call score of the fitted dose curve at least 0.9, where 1 is the maximum). The conditions noted are these: HepG2 Attagene TRANS GAL4 internal marker reporter. The procedure, abridged: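 HepG2 cells transiently transfected with multiplexed GAL4-UAS reporter constructs were dosed for 24 h. Reporter mRNA was measured by RT-PCR, 6-FAM primer extension, HpaI digestion and capillary electrophoresis, and gain of signal was fitted relative to DMSO.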

In test [19] the target is Estrogen-related receptor gamma (Homo sapiens) (UniProt P62508). In words: ATG_ERRg_TRANS: Attagene TRANS-FACTORIAL HepG2 Assay for human Estrogen-Related Receptor gamma (ERRg) (AID 2282977; active means hit-call score of the fitted dose curve at least 0.9, where 1 is the maximum;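 further: hits increase reporter signal over DMSO so potencies reflect activators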). The following applies: HepG2 Attagene TRANS reporter, ERRg transactivation. The procedure, abridged:
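HepG2 cells transiently transfected with multiplexed GAL4-UAS reporter units driven by chimeric NR-Gal4 proteins; 24 h exposure. Reporter mRNA quantified by RT-PCR, fluorescent labelling, HpaI digestion and capillary electrophoresis; gain of signal vs DMSO.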

SMILES strings stand for the structures. Results filed as inconclusive are left out. Active and inactive are the calls of the source. How the source made its calls, unless noted: active means hit-call score of the fitted dose curve at least 0.9, where 1 is the maximum; inactive means score below 0.9.

Chain of Signal transducer and activator of transcription 3 (Homo sapiens) (P40763 whole entry, looked up): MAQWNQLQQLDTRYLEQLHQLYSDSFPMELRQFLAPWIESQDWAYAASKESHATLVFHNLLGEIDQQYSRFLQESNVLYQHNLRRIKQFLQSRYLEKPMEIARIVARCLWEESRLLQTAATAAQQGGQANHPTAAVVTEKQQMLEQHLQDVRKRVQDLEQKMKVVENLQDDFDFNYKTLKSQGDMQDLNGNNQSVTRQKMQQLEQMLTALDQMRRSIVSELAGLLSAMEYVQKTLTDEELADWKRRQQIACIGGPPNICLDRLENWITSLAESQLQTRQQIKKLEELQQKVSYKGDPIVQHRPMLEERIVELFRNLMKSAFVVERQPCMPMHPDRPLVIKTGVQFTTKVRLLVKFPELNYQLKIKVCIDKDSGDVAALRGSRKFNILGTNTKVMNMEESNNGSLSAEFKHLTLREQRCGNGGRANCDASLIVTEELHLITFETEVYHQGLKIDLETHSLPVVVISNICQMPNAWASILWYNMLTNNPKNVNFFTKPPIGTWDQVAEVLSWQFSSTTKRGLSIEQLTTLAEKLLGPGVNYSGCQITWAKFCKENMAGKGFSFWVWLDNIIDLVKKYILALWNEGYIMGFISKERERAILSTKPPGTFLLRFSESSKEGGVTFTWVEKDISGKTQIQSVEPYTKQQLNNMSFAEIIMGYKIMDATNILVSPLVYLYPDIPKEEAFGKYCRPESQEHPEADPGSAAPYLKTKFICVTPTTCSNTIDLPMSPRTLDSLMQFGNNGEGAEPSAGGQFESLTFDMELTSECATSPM
Chain of Nuclear receptor subfamily 1 group I member 3 (Homo sapiens) (Q14994 whole entry, looked up, the tested form may be a part): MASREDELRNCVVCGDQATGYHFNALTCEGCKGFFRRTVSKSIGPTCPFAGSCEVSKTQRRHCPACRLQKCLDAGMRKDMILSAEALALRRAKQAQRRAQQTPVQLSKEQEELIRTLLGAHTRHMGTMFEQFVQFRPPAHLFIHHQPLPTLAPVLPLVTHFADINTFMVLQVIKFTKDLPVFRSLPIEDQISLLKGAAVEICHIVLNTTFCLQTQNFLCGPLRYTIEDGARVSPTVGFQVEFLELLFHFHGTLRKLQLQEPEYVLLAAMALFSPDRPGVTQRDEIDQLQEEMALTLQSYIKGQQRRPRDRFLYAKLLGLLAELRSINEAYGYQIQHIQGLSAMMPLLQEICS
Chain of X-box-binding protein 1 (Homo sapiens) (P17861 whole entry, looked up): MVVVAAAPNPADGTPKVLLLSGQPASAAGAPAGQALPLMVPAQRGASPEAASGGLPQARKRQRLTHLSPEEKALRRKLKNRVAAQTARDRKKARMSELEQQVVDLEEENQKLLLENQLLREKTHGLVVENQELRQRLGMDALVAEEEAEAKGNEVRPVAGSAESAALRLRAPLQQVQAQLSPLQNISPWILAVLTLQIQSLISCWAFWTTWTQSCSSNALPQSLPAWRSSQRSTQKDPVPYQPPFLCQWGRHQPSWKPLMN
Chain of Transcription factor Sp1 (Homo sapiens) (P08047 whole entry, looked up): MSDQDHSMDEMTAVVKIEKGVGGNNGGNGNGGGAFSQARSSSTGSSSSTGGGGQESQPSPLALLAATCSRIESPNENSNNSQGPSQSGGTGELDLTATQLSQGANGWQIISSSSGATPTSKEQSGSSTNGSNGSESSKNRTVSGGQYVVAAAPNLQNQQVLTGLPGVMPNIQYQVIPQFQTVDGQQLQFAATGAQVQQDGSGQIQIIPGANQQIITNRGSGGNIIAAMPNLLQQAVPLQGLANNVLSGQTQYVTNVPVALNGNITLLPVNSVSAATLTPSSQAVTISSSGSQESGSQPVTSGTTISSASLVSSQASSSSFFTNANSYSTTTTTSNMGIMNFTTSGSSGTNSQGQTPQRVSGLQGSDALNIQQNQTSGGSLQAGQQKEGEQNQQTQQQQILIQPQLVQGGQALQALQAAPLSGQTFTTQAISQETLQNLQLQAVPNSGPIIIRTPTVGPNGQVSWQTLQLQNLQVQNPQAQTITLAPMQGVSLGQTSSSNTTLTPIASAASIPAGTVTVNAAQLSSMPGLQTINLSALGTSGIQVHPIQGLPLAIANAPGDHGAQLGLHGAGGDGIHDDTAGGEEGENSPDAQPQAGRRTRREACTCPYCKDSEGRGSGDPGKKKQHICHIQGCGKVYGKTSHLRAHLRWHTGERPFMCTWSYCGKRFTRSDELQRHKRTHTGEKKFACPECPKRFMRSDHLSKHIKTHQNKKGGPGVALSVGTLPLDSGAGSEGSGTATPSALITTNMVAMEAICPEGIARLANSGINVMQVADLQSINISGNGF
Chain of Paired box protein Pax-6 (Homo sapiens) (P26367 whole entry, looked up): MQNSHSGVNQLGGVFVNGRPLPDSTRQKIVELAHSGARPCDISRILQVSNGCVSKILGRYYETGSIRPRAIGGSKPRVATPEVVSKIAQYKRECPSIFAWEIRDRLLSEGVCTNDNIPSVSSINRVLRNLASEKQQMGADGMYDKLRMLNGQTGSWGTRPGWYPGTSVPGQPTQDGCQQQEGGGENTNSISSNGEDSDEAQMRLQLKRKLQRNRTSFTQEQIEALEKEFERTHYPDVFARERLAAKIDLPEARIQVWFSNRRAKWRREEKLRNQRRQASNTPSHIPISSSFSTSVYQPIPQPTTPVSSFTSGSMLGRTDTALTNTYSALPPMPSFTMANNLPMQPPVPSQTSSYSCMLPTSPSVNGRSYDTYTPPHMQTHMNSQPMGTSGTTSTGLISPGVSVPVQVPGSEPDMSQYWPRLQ
Chain of Estrogen receptor (Homo sapiens) (P03372 whole entry, looked up, the tested form may be a part): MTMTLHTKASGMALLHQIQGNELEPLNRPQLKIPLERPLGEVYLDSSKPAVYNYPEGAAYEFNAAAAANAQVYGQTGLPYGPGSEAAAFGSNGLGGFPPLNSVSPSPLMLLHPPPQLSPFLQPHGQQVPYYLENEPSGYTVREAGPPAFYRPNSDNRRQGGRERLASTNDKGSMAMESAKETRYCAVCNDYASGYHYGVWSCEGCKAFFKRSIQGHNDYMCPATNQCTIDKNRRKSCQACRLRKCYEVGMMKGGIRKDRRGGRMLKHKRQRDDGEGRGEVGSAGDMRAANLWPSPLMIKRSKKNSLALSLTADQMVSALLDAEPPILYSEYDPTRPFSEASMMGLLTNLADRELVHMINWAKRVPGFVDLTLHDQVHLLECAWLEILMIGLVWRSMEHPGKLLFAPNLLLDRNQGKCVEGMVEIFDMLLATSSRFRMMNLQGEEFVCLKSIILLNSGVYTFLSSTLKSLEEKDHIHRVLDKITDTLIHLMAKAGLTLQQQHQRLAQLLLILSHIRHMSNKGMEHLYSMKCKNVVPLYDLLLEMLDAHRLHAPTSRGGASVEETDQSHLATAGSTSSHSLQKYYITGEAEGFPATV
Chain of Estrogen-related receptor gamma (Homo sapiens) (P62508 whole entry, looked up, the tested form may be a part): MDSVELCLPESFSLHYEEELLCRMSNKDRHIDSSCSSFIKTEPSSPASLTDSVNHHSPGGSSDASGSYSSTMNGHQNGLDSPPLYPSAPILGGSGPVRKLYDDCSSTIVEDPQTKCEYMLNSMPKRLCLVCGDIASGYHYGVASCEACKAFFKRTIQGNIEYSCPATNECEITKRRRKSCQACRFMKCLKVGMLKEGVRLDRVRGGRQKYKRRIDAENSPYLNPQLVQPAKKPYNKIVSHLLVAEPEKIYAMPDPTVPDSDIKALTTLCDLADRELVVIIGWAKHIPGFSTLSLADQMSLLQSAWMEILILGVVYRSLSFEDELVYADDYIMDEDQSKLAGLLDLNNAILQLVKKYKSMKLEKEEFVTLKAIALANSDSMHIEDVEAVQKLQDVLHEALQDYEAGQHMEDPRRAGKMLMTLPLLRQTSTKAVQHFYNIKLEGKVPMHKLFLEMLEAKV

Consider `Clc1nc(C(Cl)(Cl)Cl)c(Cl)c(Cl)c1Cl`, for which the molecule was classed as inactive in test [1], in [3], in test [4], in [5], in test [6] and in test [7]. Also, the call in test [8], in test [12], in test [13], in test [14] and in [15] was inactive. For the same molecule, the AC50 in test [2] is 39.4 µM (active); in test [9], 62.7 µM (active); in [10], 57.2 µM (active); in [11] it was 62.2 µM (active).

As to `Cc1cccc(C)c1C`, the result in test [1], in test [2], in [3], in [4], in test [5] and in test [6] was inactive. In addition, the molecule was classed as inactive in [7], in test [8], in test [9], in [10], in test [11] and in test [16]. The molecule was called inactive in test [12] and in test [14].

`CC1(CO)CN(c2ccccc2)NC1=O` (centres undefined): the call in test [1], in test [2], in test [3], in test [4], in [5] and in test [17] was inactive. The molecule was called inactive in test [7], in [8], in test [9], in [10], in test [11] and in [16]. The outcome in test [12] and in [14] was inactive.

Regarding `CCCCC(CC)COC(=O)/C=C\C(=O)OCC(CC)CCCC` (centres undefined), the outcome in test [1], in test [5], in test [6], in test [17], in [7] and in test [9] was inactive. In addition, the molecule was classed as inactive in test [10], in test [16], in test [12], in test [14], in [15] and in test [18]. In test [19], the molecule was called inactive. The AC50 in test [2] is 4.85 µM (active); in [3] it was 100 µM (active); in test [4] it was 100 µM (active).

In the case of `Cc1ccc(O)c(C(C)(C)C)c1`, the AC50 in test [1] was 138 µM (active); in [2], 25.1 µM (active); in test [4] it was 162 µM (active); in test [6], 80.7 µM (active); in test [17], 100 µM (active); in test [10], 181 µM (active). Further, the figures for the AC50 in [16] and in test [14] were 100 µM (active) and 142 µM (active), respectively. The outcome in [3], in test [5], in [7], in test [8], in test [9] and in [12] was inactive. For the same molecule, the molecule was classed as inactive in test [15].

In the case of `CCCCCCCCCCCCN`, the result in test [1], in test [2], in test [3], in test [4], in test [5] and in test [6] was inactive. Also, the call in test [7], in test [8], in test [9], in test [10], in test [11] and in test [12] was inactive. Also, the molecule was classed as inactive in test [14], in test [15] and in test [18].

For orientation: AC50 means the concentration at which the activity in the assay is half-maximal.
